Compound activity as filed in PubChem BioAssay.
BAZ2B block = inhibitors of human BAZ2B bromodomain. 4.4% of 360,000 active. AlphaScreen BAZ2B-H3K14Ac peptide displacement. Q9UIF8. Potency, µM (series often up to 114 µM), actives largely listed as inhibitors. AID 504333; further: nearly all actives have a fitted effect of over 60% in size
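Complex of BAZ2B and biotin-H3K14Ac (50 nM apiece) forms over 30 min at RT, then faces library compounds up to 110 uM for another 30 min; AlphaScreen beads added, 20 min dark incubation, luminescence read.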
G9a block = blocks human histone lysine methyltransferase G9a; 8.8% of 350,000 active; G9a H3K9 monomethylation, AlphaScreen, 2 h; Q96KQ7; Potency, µM (titrated, usually from 102 µM), actives largely listed as inhibitors; further: nearly all actives have a fitted effect of over 75% in size
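G9a (20 nM) was preincubated 15 min with compound, then reacted 2 h at room temperature with 500 nM biotin-H3K9 peptide and 20 µM SAM. Monomethyl-H3K9 detected by AlphaScreen using anti-H3K9me1 antibody.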
HP1b binding inh = HP1-beta chromodomain-methylated histone interaction inhibition; P83916; AlphaScreen HP1-beta / biotin-H3K9me3 peptide binding; Potency, µM (titrated, usually from 114 µM), actives largely listed as inhibitors; 0.56% of 390,000 active; AID 540317; further: nearly all actives have a fitted effect of over 70% in size
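AlphaScreen: HP1-beta (50 nM) preformed 30 min with biotin-H3(1-18)K9me3 peptide (50 nM) in PBS pH 7.4, 0.01% Tween-20. Compound added for 30 min at RT, then streptavidin donor/nickel chelate acceptor beads (10 ug/mL) for 30 min.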
Sfp PPTase inh = inhibitors of Bacillus subtilis Sfp phosphopantetheinyl transferase; 3.5% of 310,000 active; Biochemical Sfp PPTase activity, qHTS; AID 1490; Q9F4F7; Potency, µM, most hits filed as inhibitors;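 further: the enzyme is Sfp with the accession as filed and its product quenches rhodamine fluorescence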
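Fluorescence-quenching assay with 15 nM Sfp, 5 uM rhodamine-CoA and 12.5 uM BHQ-2-labelled ybbR peptide in pH 7.6 Hepes/MgCl2 buffer. Enzyme was pre-incubated with compound for 15 min at room temperature. Rate was taken from the 30-min fluorescence change (525/598 nm).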
JMJD2A Tudor = blocks the human JMJD2A Tudor domain. O75164. 4.4% of 390,000 active. Potency, µM (series often up to 114 µM), actives largely listed as inhibitors. AlphaScreen JMJD2A-Tudor / H3K4me3 peptide binding; further: nearly all actives have a fitted effect of over 50% in size
Each line names hits and unclear results; the compound was inactive in the other large screens; ! = a repeat was not active. Sampled rows, rich in hits. Any-hit rate of the full collection: about 12%. The call rests on the fitted dose curve; in most records, active means well fitted curve in the direction sought with a large enough effect; inconclusive means small, poorly fitted or top-dose-only effect, or another doubt; inactive means no such curve, though single readings can be large; an effect the other way counts as inactive or inconclusive.

COc1cccc(CN2CCC(C(=O)N3CCN(c4ccccc4F)CC3)CC2)c1	G9a block 10µM, HP1b binding inh inconclusive, JMJD2A Tudor 8.9µM
Cc1ccc(C)c(-c2csc(Nc3ncccn3)n2)c1	none
CCN(CC)c1ccc(NC(=O)CC2Oc3ccccc3NC2=O)c(C)c1 (configuration not stated)	G9a block 10µM, Sfp PPTase inh inconclusive
O=C(O)c1cccc(COc2ccc3c(c2)CCC3)c1	G9a block 50µM
Cn1cccc1C(=O)N1CCC2(CC1)CN(Cc1cc(C(F)(F)F)cc(C(F)(F)F)c1)C2	none (no result: BAZ2B block, HP1b binding inh, JMJD2A Tudor)
CN(C)C/C(Cl)=C(\Cl)c1ccccc1	G9a block 14.1µM
CCN(CC)S(=O)(=O)c1ccc(/C=C/C(=O)OCC(=O)Nc2cccnc2Cl)cc1	none (no result: Sfp PPTase inh)
CC(=O)c1cccc(OCC(=O)N(C)CC(=O)NCc2ccco2)c1	HP1b binding inh inconclusive, JMJD2A Tudor 22µM (no result: BAZ2B block, G9a block, Sfp PPTase inh)
CC(C)n1c(=S)[nH]c2cc(Cl)ccc21	BAZ2B block inconclusive, G9a block 10µM, Sfp PPTase inh 79.4µM, JMJD2A Tudor inconclusive
CC(NC(=O)CSc1nc2sc3c(c2c(=O)n1-c1ccccc1)CCCC3)c1ccccc1 (configuration not stated)	none
COc1cccc(NC(=O)CN2C(=O)NC3(CCCc4ccccc43)C2=O)c1 (configuration not stated)	G9a block 10µM (no result: Sfp PPTase inh)
COc1ccc(-c2nc(C)c(CCNC(=O)c3c(F)cccc3F)s2)cc1	none (no result: Sfp PPTase inh)
CCOc1ccccc1OCC(=O)NCc1ccco1	BAZ2B block inconclusive, G9a block inconclusive, JMJD2A Tudor inconclusive
CCc1c(C)sc(NC(=O)c2ccccc2[N+](=O)[O-])c1C(N)=O	G9a block 44.7µM
COc1ccc(C2CC(c3ccc(Br)cc3)=NN2C(=S)Nc2ccccc2)cc1 (configuration not stated)	BAZ2B block inconclusive, G9a block 2µM
COc1ccc(NC(C)C(=O)N/N=C/c2ccccc2OCc2cccc(Br)c2)cc1 (configuration not stated)	BAZ2B block 10µM, G9a block 40µM, HP1b binding inh inconclusive, JMJD2A Tudor 11µM
COc1ccc2[nH]cc(CCNc3nc(-c4c(C)noc4C)nc4ccccc34)c2c1	none (no result: BAZ2B block, HP1b binding inh, JMJD2A Tudor)
O=C(NCc1cccs1)c1ccc2c(c1)N(Cc1cccc(F)c1)C(=O)c1ccccc1S2	none (no result: Sfp PPTase inh)
C=CCNCC(O)COc1ccc(C(C)=O)cc1OC (configuration not stated)	BAZ2B block 50µM, HP1b binding inh 71µM, Sfp PPTase inh inconclusive, JMJD2A Tudor 2µM (no result: G9a block)
COc1ccc(C(=O)NCC(=O)OC(C(=O)Nc2cc(C(F)(F)F)ccc2Cl)c2ccccc2)cc1OC (configuration not stated)	none (no result: BAZ2B block, G9a block, HP1b binding inh, Sfp PPTase inh)
Cc1occc1C(=O)Nc1sc2c(c1C(N)=O)CCCCC2	G9a block 13µM, Sfp PPTase inh 25µM
COc1ccc(CNC(=O)c2ccc3c(c2)N(Cc2ccccc2F)C(=O)c2ccccc2S3=O)cc1 (configuration not stated)	G9a block inconclusive (no result: Sfp PPTase inh)
COc1ccc2ccccc2c1C1CC(=O)N2CN(C)CSC2=C1C#N (configuration not stated)	BAZ2B block inconclusive, G9a block 1.6µM, HP1b binding inh inconclusive, Sfp PPTase inh 7.9µM, JMJD2A Tudor 28µM
Cc1ccc(-n2cc(C(=O)c3ccccc3O)cn2)cc1	none (no result: G9a block)
Cc1cccc(S(=O)(=O)c2c(N)n(/N=C/c3ccccc3)c3nc4ccccc4nc23)c1	none
Cc1noc(C)c1C(=O)N1CCC2(CCCN(c3ccccc3)C2)CC1	none (no result: BAZ2B block, HP1b binding inh, JMJD2A Tudor)
CCCCCCCCOC(=O)c1c(CSC(=N)N)n(C)c2cc(Br)c(OC(C)=O)cc12	HP1b binding inh inconclusive, Sfp PPTase inh 39.8µM, JMJD2A Tudor inconclusive (no result: G9a block)
CC[C@H](C)[C@H](NC(=O)[C@H](CCC(=O)O)NC(=O)CNC(=O)[C@@H](NC(=O)[C@H](CCC(=O)O)NC(=O)[C@H](CCC(=O)O)NC(=O)[C@H](CC(C)C)NC(=O)CNC(=O)[C@@H]1CCCN1C(=O)[C@H](CCC(=O)O)NC(=O)[C@@H](N)[C@@H](C)O)C(C)C)C(=O)N[C@@H](CCC(=O)O)C(=O)N[C@@H](CCC(N)=O)C(=O)N[C@@H](CCCCN)C(=O)N[C@@H](CCC(N)=O)C(=O)N[C@@H](CC(C)C)C(=O)N[C@@H](CCC(N)=O)C(=O)O	none (no result: BAZ2B block, G9a block, HP1b binding inh, JMJD2A Tudor)
Cc1ccc(Cl)c(NC(=O)Nc2csc3c2CCCC3)c1	none (no result: Sfp PPTase inh)
O=C(CC1CC2CCC1C2)NCCc1ccc(Cl)cc1 (configuration not stated)	none
CCC1(C(=O)OC)NC(c2ccco2)C2C(=O)N(c3ccc(F)cc3)C(=O)C21 (configuration not stated)	G9a block 44.7µM
O=c1c2ccccc2c(-c2n[nH]c(=S)o2)nn1Cc1ccccc1	G9a block 3.98µM, Sfp PPTase inh 79.4µM, JMJD2A Tudor inconclusive
COc1cc(C(=O)Oc2ccccc2OC(=O)c2cc(OC)c(OC)c(OC)c2)cc(OC)c1OC	none (no result: BAZ2B block, G9a block, Sfp PPTase inh)
CC(NCC(=O)NCC(=O)Nc1ccc(F)cc1)c1cccc(C(F)(F)F)c1 (configuration not stated)	none (no result: BAZ2B block, G9a block, Sfp PPTase inh)
Cc1cc(-c2csc(Nc3ccccn3)n2)ccc1F	none
Nc1ccccc1C(=O)CC(N)C(=O)O (configuration not stated)	Sfp PPTase inh 100µM! (no result: BAZ2B block, G9a block, HP1b binding inh, JMJD2A Tudor)
COc1ccc(Cc2nc3ccccc3n2Cc2ccccc2C)cc1	none (no result: Sfp PPTase inh)
CC(=O)Nc1ccccc1OCc1cc(=O)n2c3c(sc2n1)CCCC3	none (no result: Sfp PPTase inh)
COc1ccc(CNc2ccc3c(c2)nc(C)n3C)cc1OC	G9a block 39.8µM
COCCn1c(SCC(=O)c2ccc3c(c2)OCCO3)nnc1C(C)C	G9a block 18µM, Sfp PPTase inh inconclusive, JMJD2A Tudor 79µM
COc1ccc(OC)c(C2C3=C(N=C4SCC(=O)N42)c2ccccc2CC3)c1 (configuration not stated)	BAZ2B block 50µM, G9a block inconclusive, Sfp PPTase inh inconclusive, JMJD2A Tudor inconclusive
CCCOc1ccc(C(=O)CCC(=O)OCC(=O)Nc2cccc(S(N)(=O)=O)c2)cc1	none (no result: Sfp PPTase inh)
CC(=O)c1cccc(CN2CCCC(C(=O)Nc3cccc(-n4cccn4)c3)C2)c1 (configuration not stated)	G9a block inconclusive
CC(=O)c1ccc(/C=C/c2nc3ccccc3n2C)o1	Sfp PPTase inh 50.1µM
C=CCSc1nccc(=O)[nH]1	JMJD2A Tudor 50µM
CC(=O)Nc1ccc(NC(=O)C(C)OC(=O)C2(c3ccc(F)cc3)CCCC2)cc1 (configuration not stated)	none
COc1ccc(Cl)cc1S(=O)(=O)n1ccnc1C(C)C	G9a block 50.1µM
